Source: PubChem BioAssay
Keap1 Nrf2 FP: inhibitors of human Keap1-Nrf2 protein-protein interaction; inhibition, % at 9.4 µM; Q14145; hit rate 0.15% among 340,000; Keap1 Kelch-Nrf2 peptide fluorescence polarization, 1536-well; in the data active means inhibition above about 12%;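 further: human Keap1 Kelch domain with fluorescein labeled Nrf2 9mer peptide probe; higher means more block of Keap1 binding to Nrf2 peptide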
C-LANA FP: KSHV C-LANA DNA binding inhibition. inhibition, % at 9 µM. hit rate 0.078% among 340,000. MBP-C-LANA/FAM-LBS DNA binding, fluorescence polarization;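 active means highest replicate inhibition at or above 60% at 9 µM, even if other replicates fall short; inactive means all replicates below 60% inhibition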
MCL1-BIM inh: MCL1-BIM-BH3 interaction inhibition (human) | inhibition, % at 10.9 µM | Q07820 | GST-MCL1 / FITC-Bim-BH3 fluorescence polarization | hit rate 0.68% among 320,000 | AID 2057;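 active means inhibition above the mean inhibition of all tested compounds plus 3 SD, set per campaign, cut at about 40% in these data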;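 further: higher means more loss of mP so more displacement of Bim peptide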
GLD-1 TGE inh: GLD-1-TGE RNA interaction inhibition (C. elegans); inhibition, % at 5.96 µM; purified GLD-1 + fluorescein TGE RNA, fluorescence polarization; Q17339; hit rate 0.44% among 320,000;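 active means percent inhibition above a per-plate cutoff, the plate mean of test compounds plus 3 SD, cut at about 30% in these data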
Bcl-xL primary: blocks human Bcl-xL binding to Bim BH3 peptide; GST-Bcl-xL / FITC-Bim BH3 peptide fluorescence polarization; Q07817; inhibition, % at 10.9 µM; hit rate 0.7% among 320,000; AID 2129;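 active means inhibition above the mean of all tested compounds plus 3 SD, cutoff set per campaign, cut at about 30% in these data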;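 further: inhibitors lower millipolarization by displacing the labeled peptide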
eLon inh: inhibitors of E. coli Lon protease. P0A9M0. purified E. coli Lon protease, fluorescence polarization. inhibition, % at 7.94 µM. hit rate 0.42% among 360,000. AID 602123; in the data active means inhibition above about 13%, passing the limit was not always enough
Target sequence (P0A9M0 whole entry, looked up): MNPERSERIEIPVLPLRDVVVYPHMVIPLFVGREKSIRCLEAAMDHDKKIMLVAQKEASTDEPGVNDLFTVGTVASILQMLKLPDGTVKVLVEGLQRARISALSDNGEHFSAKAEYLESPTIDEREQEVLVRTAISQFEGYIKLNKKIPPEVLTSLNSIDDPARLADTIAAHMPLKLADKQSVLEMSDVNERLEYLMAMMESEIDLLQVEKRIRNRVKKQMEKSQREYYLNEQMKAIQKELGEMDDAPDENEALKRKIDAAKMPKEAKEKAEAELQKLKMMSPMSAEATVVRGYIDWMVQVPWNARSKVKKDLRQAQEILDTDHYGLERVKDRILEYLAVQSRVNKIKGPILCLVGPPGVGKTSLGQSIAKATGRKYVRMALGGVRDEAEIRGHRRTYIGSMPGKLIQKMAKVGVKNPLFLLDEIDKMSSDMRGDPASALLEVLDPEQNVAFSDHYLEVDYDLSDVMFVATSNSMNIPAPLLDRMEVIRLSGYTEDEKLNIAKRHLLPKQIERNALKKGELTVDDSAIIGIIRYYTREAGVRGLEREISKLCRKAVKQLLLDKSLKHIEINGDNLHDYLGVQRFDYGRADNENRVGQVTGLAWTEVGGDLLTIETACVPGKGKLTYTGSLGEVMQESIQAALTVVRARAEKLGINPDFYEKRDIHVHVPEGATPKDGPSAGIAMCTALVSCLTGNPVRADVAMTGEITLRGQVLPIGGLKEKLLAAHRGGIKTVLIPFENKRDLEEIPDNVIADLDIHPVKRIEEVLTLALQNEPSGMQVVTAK
Bcl-xL conf: counter-screen for MCL1 inhibitors: confirmation of human Bcl-xL inhibitors | GST-Bcl-xL / FITC-Bim BH3 peptide FP binding | hit rate 54% among 1,700 | inhibition, % at 10.9 µM | shares compounds with MCL1-BIM inh;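 active means inhibition above a cutoff equal to the mean inhibition of all tested compounds plus 3 SD, cut at about 30% in these data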
MCL1 BIM confirm: confirmation of human MCL1 and BIM-BH3 interaction inhibitors; shares compounds with MCL1-BIM inh; GST-MCL1 / FITC-Bim-BH3 fluorescence polarization; inhibition, % at 10.9 µM; hit rate 61% among 1,700;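 active means inhibition above the average of all tested compounds plus 3 SD, cut at about 40% in these data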
Numbers stand for hits. Most compounds without a hit are left out; they make up all but 1.3% or so of the library.

For Cc1ccsc1/C=N/NC(=O)C(=O)NCC(C)C the results were Keap1 Nrf2 FP inactive, C-LANA FP inactive, MCL1-BIM inh inactive, GLD-1 TGE inh inactive, Bcl-xL primary inactive and eLon inh inactive.
For O=C1Cc2cccc(=O)c(O)c2C(=O)O1 the results were eLon inh inactive.
O=C(c1nc2ccccn2c1CN1CCC(Cc2ccccc2)CC1)N1CCCC1 was read as Keap1 Nrf2 FP inactive, C-LANA FP inactive, MCL1-BIM inh inactive, GLD-1 TGE inh inactive, Bcl-xL primary inactive and eLon inh inactive.
For O=C(NCCO)c1ccc(Cl)c(Cl)c1 the results were Keap1 Nrf2 FP inactive, C-LANA FP inactive, MCL1-BIM inh inactive, GLD-1 TGE inh inactive, Bcl-xL primary inactive and eLon inh inactive.
For Cc1ccc2c(CN3CCN(Cc4ccccc4)CC3)cc(=O)oc2c1 the results were Keap1 Nrf2 FP inactive, C-LANA FP inactive, MCL1-BIM inh inactive, GLD-1 TGE inh inactive, Bcl-xL primary inactive and eLon inh inactive.
Screening CC(=O)C(Sc1nc(NC(C)(C)C)nc(N(C)C)n1)C(C)=O returned Keap1 Nrf2 FP inactive, C-LANA FP inactive, MCL1-BIM inh 193, GLD-1 TGE inh inactive, Bcl-xL primary inactive, eLon inh inactive, Bcl-xL conf inactive and MCL1 BIM confirm inactive.
COc1cc2cc(CN(Cc3nnnn3Cc3ccco3)C3CCCCC3)c(=O)[nH]c2cc1OC was read as Keap1 Nrf2 FP inactive, C-LANA FP inactive, MCL1-BIM inh 60, GLD-1 TGE inh inactive, Bcl-xL primary 47, eLon inh inactive, Bcl-xL conf inactive and MCL1 BIM confirm inactive.
Screening O=C(O)CCCCC1CCSS1 (stereo unspecified) returned Keap1 Nrf2 FP inactive, C-LANA FP inactive, MCL1-BIM inh 102, GLD-1 TGE inh inactive, Bcl-xL primary inactive, eLon inh inactive, Bcl-xL conf inactive and MCL1 BIM confirm 104.
CC1(C)CCN2CCC(C)(C)c3c(O)ccc1c32 was read as Keap1 Nrf2 FP inactive, C-LANA FP inactive, MCL1-BIM inh 170.5, GLD-1 TGE inh 76.7, Bcl-xL primary 141.1, eLon inh inactive, Bcl-xL conf inactive and MCL1 BIM confirm inactive.
For COc1ccc(Cc2nnc(NC(=O)Cc3cccs3)s2)cc1OC the results were Keap1 Nrf2 FP inactive, C-LANA FP inactive, MCL1-BIM inh 73, GLD-1 TGE inh inactive, Bcl-xL primary inactive, eLon inh inactive, Bcl-xL conf inactive and MCL1 BIM confirm 80.
For CC1=NN2C(=N)/C(=C\c3ccc(SCc4ccccc4)o3)C(=O)N=C2S1 the results were Keap1 Nrf2 FP inactive, C-LANA FP inactive, MCL1-BIM inh inactive, GLD-1 TGE inh inactive, Bcl-xL primary inactive and eLon inh inactive.
Screening Cc1nn(-c2ccccn2)c2c1C(c1c(F)cccc1Cl)C1=C(N2)c2ccccc2C1=O (stereo unspecified) returned MCL1-BIM inh inactive, GLD-1 TGE inh inactive and Bcl-xL primary inactive.
For CN1CCC(NC(=S)NC2CC2)CC1 the results were Keap1 Nrf2 FP inactive, C-LANA FP inactive, MCL1-BIM inh inactive, GLD-1 TGE inh inactive, Bcl-xL primary inactive and eLon inh inactive.
Screening O=C(N/N=C/c1cc(Cl)cc(Cl)c1O)c1ccncc1 returned Keap1 Nrf2 FP inactive, C-LANA FP inactive, MCL1-BIM inh 55.9, GLD-1 TGE inh 67.5, Bcl-xL primary 71.7, eLon inh inactive, Bcl-xL conf 67.1 and MCL1 BIM confirm 66.6.
Brc1ccc(C2Nc3cccc4cccc(c34)N2)cc1 was read as Keap1 Nrf2 FP inactive, C-LANA FP inactive and eLon inh inactive.
`O=C(c1cnc2ccccc2n1)N1CCN(c2ccc(C(F)(F)F)cn2)CC1` gave Keap1 Nrf2 FP inactive, C-LANA FP inactive, MCL1-BIM inh inactive, GLD-1 TGE inh inactive, Bcl-xL primary inactive and eLon inh inactive.
Screening O=C(NN=Cc1ccc(O)c(O)c1)c1ccccc1 returned eLon inh inactive.
CSc1ccccc1-c1nnc(-c2ccc(Cl)c(Cl)c2)o1 was read as Keap1 Nrf2 FP inactive, C-LANA FP inactive, MCL1-BIM inh 43, GLD-1 TGE inh inactive, Bcl-xL primary inactive, eLon inh inactive, Bcl-xL conf inactive and MCL1 BIM confirm inactive.
CCc1cccc2cc3c(N)c(C(=O)Nc4ccc(S(=O)(=O)N5CCCC5)cc4)sc3nc12 was read as Keap1 Nrf2 FP inactive, C-LANA FP inactive, MCL1-BIM inh 94, GLD-1 TGE inh 61, Bcl-xL primary 104, eLon inh inactive, Bcl-xL conf 43 and MCL1 BIM confirm 67.
Screening Cc1ccc2c(c1)c(N=Nc1cccc(C(=O)O)c1)c(O)n2C returned Keap1 Nrf2 FP inactive, C-LANA FP inactive, MCL1-BIM inh inactive, GLD-1 TGE inh inactive, Bcl-xL primary inactive and eLon inh inactive.
`N=C1/C(=C\c2ccc(SCc3ccco3)o2)C(=O)N=C2SC=NN12` gave Keap1 Nrf2 FP inactive, C-LANA FP inactive, MCL1-BIM inh 63, GLD-1 TGE inh inactive, Bcl-xL primary 51, eLon inh inactive, Bcl-xL conf 50 and MCL1 BIM confirm 68.
For O=C(NCCc1ccccc1)c1ccc2nc(-c3ccco3)c(-c3ccco3)nc2c1 the results were Keap1 Nrf2 FP inactive, C-LANA FP inactive, MCL1-BIM inh 40, GLD-1 TGE inh inactive, Bcl-xL primary inactive, eLon inh inactive, Bcl-xL conf 42 and MCL1 BIM confirm 75.
Oc1cccc(C=Nc2cccc3ccccc23)c1O was read as Keap1 Nrf2 FP inactive, C-LANA FP inactive, MCL1-BIM inh 66, GLD-1 TGE inh inactive, Bcl-xL primary 38, eLon inh inactive, Bcl-xL conf 31 and MCL1 BIM confirm 52.
`Cc1ccc2[nH]c3c(c2c1)CN(C(=O)CN1CCN(c2ccccn2)CC1)CC3` gave Keap1 Nrf2 FP inactive, C-LANA FP inactive, MCL1-BIM inh 58, GLD-1 TGE inh 38, Bcl-xL primary 66, eLon inh inactive, Bcl-xL conf inactive and MCL1 BIM confirm inactive.
For Cc1ccc2[nH]c3c(c2c1)CN(C(=O)CN1CC(C)OC(C)C1)CC3 (stereo unspecified) the results were Keap1 Nrf2 FP inactive, C-LANA FP inactive, MCL1-BIM inh 62, GLD-1 TGE inh inactive, Bcl-xL primary 61, eLon inh inactive, Bcl-xL conf 51 and MCL1 BIM confirm 60.
`CCCCN1Cc2c(nc3cc(-c4ccco4)[nH]n3c2=O)C1=O` gave Keap1 Nrf2 FP inactive, C-LANA FP inactive, MCL1-BIM inh 66.4, GLD-1 TGE inh inactive, Bcl-xL primary inactive, eLon inh inactive, Bcl-xL conf 36.7 and MCL1 BIM confirm 50.5.
